Bioassay records deposited in PubChem BioAssay by National Center for Advancing Translational Sciences (NCATS).
The entries come from a sample that favours hits as a whole.
nsP2pro primary = CHIKV nsP2 protease inhibition, primary qHTS | Q8JUX6 | FRET peptide cleavage, nsP2pro, fluorescence 1 h | Potency, µM (titrated, usually from 24.9 µM), usual class: inhibitors | actives 1.1% (n = 31,000); also: nearly all actives have a fitted effect of over 60% in size
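Recombinant nsP2pro (150 nM) was preincubated with compound 15 min at room temperature in 10 mM Tris-HCl pH 8.0, 0.01% Tween 20. Peptide 2 FRET substrate (2.5 uM) was then added and fluorescence read after 1 h. Seven-point series, up to 25 uM.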
nsP2 cell sec = inhibits CHIKV nsP2 protease in cells; shares compounds with nsP2pro primary; cell-based CHIKV nsP2 protease reporter assay; Potency, µM (titrated, usually from 51.1 µM), usual class: inhibitors; actives 10% (n = 450); also: nearly all actives have a fitted effect of over 70% in size
NSP2 full ctr = inhibits full-length CHIKV NSP2 enzyme. shares compounds with nsP2pro primary. Full-length CHIKV NSP2 protease enzymatic counterscreen. Potency, µM (series often up to 50.7 µM), usual class: inhibitors. actives 39% (n = 410). AID 1964101; also: nearly all actives have a fitted effect of over 65% in size
Furin counter = human furin inhibition, counterscreen for nsP2pro inhibitors. shares compounds with nsP2pro primary. Recombinant human furin enzymatic counterscreen, fluorogenic substrate. Potency, µM (titrated, usually from 50.6 µM), usual class: inhibitors. actives 6% (n = 410). AID 1964102
NS23 peptide cs = blocks CHIKV nsP2 protease cleavage of endogenous NS2/3 peptide | AID 1964103 | Purified CHIKV nsP2 protease, endogenous NS2/3 peptide cleavage | Potency, µM (titrated, usually from 51 µM), usual class: inhibitors | shares compounds with nsP2pro primary | actives 34% (n = 410); also: nearly all actives have a fitted effect of over 55% in size
Papain cs = selectivity counter-screen for CHIKV nsP2 protease inhibitors: papain; Potency, µM (doses to about 51 µM), most hits filed as inhibitors; actives 5% (n = 410); purified papain protease activity, enzymatic inhibition; shares compounds with nsP2pro primary; AID 1964104
Target sequence (P00784 whole entry, looked up): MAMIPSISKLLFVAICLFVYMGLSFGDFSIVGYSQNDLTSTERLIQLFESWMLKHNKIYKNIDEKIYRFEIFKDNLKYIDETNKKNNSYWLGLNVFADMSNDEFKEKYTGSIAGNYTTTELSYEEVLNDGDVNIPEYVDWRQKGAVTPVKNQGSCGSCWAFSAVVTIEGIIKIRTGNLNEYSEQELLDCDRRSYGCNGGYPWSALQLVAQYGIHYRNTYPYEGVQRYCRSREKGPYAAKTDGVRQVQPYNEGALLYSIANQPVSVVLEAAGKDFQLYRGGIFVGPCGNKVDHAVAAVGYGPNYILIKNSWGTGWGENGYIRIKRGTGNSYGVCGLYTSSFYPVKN
nsP2pro confirm = CHIKV nsP2 protease inhibition, confirmatory qHTS; shares compounds with nsP2pro primary; CHIKV nsP2 protease enzymatic activity, qHTS; Potency, µM (top dose mostly 25.5 µM), actives largely listed as inhibitors; actives 43% (n = 410); also: nearly all actives have a fitted effect of over 75% in size
HCV NS3 counter = selectivity counter-screen for CHIKV nsP2 protease inhibitors: HCV NS3/4A; shares compounds with nsP2pro primary; HCV NS3/4A protease biochemical counterscreen; Potency, µM (titrated, usually from 50.9 µM), actives largely listed as inhibitors; actives 20% (n = 410); AID 1964106; also: nearly all actives have a fitted effect of over 55% in size
Of the large screens only hits and unclear results are named; the others gave an inactive call (follow-up assays come after a bar, where shown). Calls follow the shape of the full dose curve.

Cc1noc(C)c1-c1cc(-c2ccc(CN(C)C)cc2)cn2cncc12	none
COC(=O)N1CCCN(c2nccc(Nc3ccc(C)cc3)n2)C1	none
Clc1ccc(Cn2c(Cc3ccccc3)nc3ccccc32)cc1	none
CC(C)(C)c1cc(O)c(CN)c(C(C)(C)C)c1	none
COc1ccccc1NCc1cccn1-c1nnc(N2CCCCCC2)s1	none
Nc1ccccc1CNc1ccc(S(=O)(=O)Nc2nccs2)cc1	none
Fc1cc(Nc2nc(-c3ccncc3)nc3ccccc23)ccc1-c1cc(F)c(F)c(F)c1	none
Cn1nnnc1Sc1ncnc2scc(-c3cccc(N)c3)c12	nsP2pro primary 1.78µM | nsP2 cell sec 20.6µM | NSP2 full ctr inactive | Furin counter inactive | NS23 peptide cs inactive | Papain cs inactive | nsP2pro confirm inactive | HCV NS3 counter inactive
O=C(Nc1ccc(Br)cc1)Nc1nnc(-c2ccncc2)s1	none
CCc1nc2c(cnn2-c2ccc(C)cc2)c(=O)n1Cc1ccccc1	none
O=C1CCN(Cc2cccc(F)c2)CCCOCCN1	none
COc1cc(CN2CCC(CO)(CN3CCCC3)CC2)ccc1F	none
CC(=O)[C@@]1(O)CC[C@H]2[C@@H]3CCC4=CC(=O)CC[C@@H]4[C@H]3CC[C@@]21C	none
CCNC(=O)c1ccc(-c2ccc3ncnc(NCCc4cnc[nH]4)c3c2)o1	none
CC(C)OC(=O)[C@H](C)N[P@@](=O)(OC[C@H]1O[C@@H](n2ccc(=O)[nH]c2=O)[C@](C)(F)[C@@H]1O)Oc1ccccc1	none
Cc1nc(CNc2ncnc3ccc(-c4ccoc4)cc23)cs1	none
CCOc1ccc(CCNC(=O)c2cc3ncccc3n2Cc2cccc(C)n2)cc1OCC	none
Cc1[nH]nc(CCC(=O)N2CC[C@@H](NC(=O)c3cnccn3)[C@H](O)C2)c1C	none
O=C1O[C@@H]2CN(c3ncccn3)C[C@@H]2N1CCc1ccc(F)cc1	none
c1ccc(CN(Cc2ccccc2)Cc2nnc(-c3cc4ccccc4[nH]3)s2)cc1	nsP2pro primary 8.91µM | nsP2 cell sec inactive | NSP2 full ctr inactive | Furin counter inactive | NS23 peptide cs inactive | Papain cs inactive | nsP2pro confirm inactive | HCV NS3 counter inactive
CCN1c2cc(C(=O)NCc3ccncc3)ccc2C(=O)N2CCCCC21 (stereo unspecified)	none
CN(C)CCc1c[nH]c2ccc(CN3CCN(C)S3(=O)=O)cc12	nsP2pro primary inconclusive | nsP2 cell sec inactive | NSP2 full ctr inactive | Furin counter inactive | NS23 peptide cs inactive | Papain cs inactive | nsP2pro confirm inactive | HCV NS3 counter inactive
CCc1ccc(-n2c(CCC(=O)O)ccc2-c2cccs2)cc1	none
OCCN1C[C@H](O)[C@@H](O)[C@H](O)[C@H]1CO	none
O=C1c2ccccc2C(=O)c2oc(-c3ccccc3)nc21	nsP2pro primary 8.8µM | nsP2 cell sec inactive | NSP2 full ctr inconclusive | Furin counter inactive | NS23 peptide cs inactive | Papain cs inactive | nsP2pro confirm inactive | HCV NS3 counter inactive
Cc1ccc(OCC(=O)N2CCN(CCc3ccncc3)CC2)cc1C	none
CC(NC(CCc1ccccc1)C(=O)O)C(=O)N1C(=O)N(C)CC1C(=O)O (stereo unspecified)	nsP2pro primary inconclusive | nsP2 cell sec inactive | NSP2 full ctr 15µM | Furin counter inactive | NS23 peptide cs inactive | Papain cs inactive | nsP2pro confirm inconclusive | HCV NS3 counter inactive
O=C(O)CC[C@@H]1CN(C(=O)c2ccc(CO)o2)CC[C@@H]1N1CCOCC1	none
O=c1oc2cc(O)ccc2c2ccc(O)cc12	none
C=C1CC[C@H](O)C/C1=C\C=C1/CCC[C@]2(C)[C@@H]([C@H](C)CC[C@H](O)C(C)(C)O)CC[C@@H]12	none
Cc1cc(C)nc(NC(=S)N2CCN(c3cccc(S(C)=O)c3)CC2)c1 (stereo unspecified)	none
Cc1ncoc1C(=O)N1CCC2(CC1)CC(N(Cc1ccccc1)C1CC1)CCO2 (stereo unspecified)	none
Cc1occc1C(=O)N1CCC2(CCCN(CC3CCCCC3)C2=O)C1 (stereo unspecified)	none
O=C(c1cccc([N+](=O)[O-])c1)N1c2ncnn2C2(CCCCC2)[C@@H]2CCCC[C@@H]21	none
Cc1cc(-c2ccc(/C=C3\SC(=Nc4ccc(Cl)c(C(=O)O)c4)NC3=O)o2)c([N+](=O)[O-])cc1C	none
Clc1ccc(N2C[C@H]3CC[C@@H](C2)N3)nn1	nsP2pro primary 5µM | nsP2 cell sec inactive | NSP2 full ctr 4.1µM | Furin counter inconclusive | NS23 peptide cs 15µM | Papain cs inconclusive | nsP2pro confirm 3.6µM | HCV NS3 counter inactive
COc1cccc(CNc2ccc(S(=O)(=O)Nc3cccc(N4CCNCC4)c3)cc2)c1O	none
CC(Cc1ccncc1)Nc1nccc(-c2cnn(-c3ccccc3)c2)n1 (stereo unspecified)	none
CC(C)c1nccn1CCCNC(=O)c1ccc(-c2cccc(F)c2)nc1	none
COc1ccc(S(=O)(=O)Nc2cccnc2Nc2ccc(O)cc2)cc1	nsP2pro primary inconclusive | nsP2 cell sec inactive | NSP2 full ctr inactive | Furin counter inactive | NS23 peptide cs inactive | Papain cs inactive | nsP2pro confirm inactive | HCV NS3 counter inactive
